In the library only some 1.1% were active in any assay of this set; here they are far more common.
Luc counter: blocks Kinase-Glo luciferase, a counter-screen artifact. Kinase-Glo luciferase, ATP luminescence, 8 min. Potency, µM (top dose mostly 38.3 µM), for the others: top-dose activity change, negative = inhibition, actives largely listed as inhibitors. actives 0.28% (n = 200,000). AID 1379; also: nearly all actives have a fitted effect of over 60% in size
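Substrate mix (final 50 mM imidazole pH 7.2, 50 mM KCl, 7 mM MgCl2, 10 uM ATP, 0.01% Tween 20, 0.05% BSA) plus pin-tool compound, then Kinase-Glo detection mix; 8 min ambient, luminescence read.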
ERK EGF block: inhibitors of EGF-stimulated ERK signaling pathway; HEK293-V1b, EGF-stimulated phospho-ERK AlphaScreen; Potency, µM (highest dose often 11.5 µM), without a hit: top-dose activity change, negative = inhibition, most hits filed as inhibitors; actives 0.41% (n = 130,000);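 also: plate controls were stimulated vehicle wells for no effect and unstimulated vehicle basal for full effect; nearly all actives have a fitted effect of over 55% in size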
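Homogeneous cell-based phospho-ERK assay: HEK293/V1b cells in 1% FBS, compound 30 min then EGF 5 min, AlphaScreen luminescence. Activity normalized between DMSO and 25 nM EGF controls; AC50 from Hill modelling.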
NPSR antagonist: antagonists of human neuropeptide S receptor cAMP signaling; Potency, µM (titrated, usually from 38.3 µM), for inactives: at the top dose activity change, negative = inhibition, usual class: inhibitors; actives 1% (n = 220,000); AID 1461; Q6W5P4; CHO-NPSR cells, cAMP TR-FRET, antagonist mode; also: nearly all actives have a fitted effect of over 50% in size
Target sequence (Q6W5P4 whole entry, looked up): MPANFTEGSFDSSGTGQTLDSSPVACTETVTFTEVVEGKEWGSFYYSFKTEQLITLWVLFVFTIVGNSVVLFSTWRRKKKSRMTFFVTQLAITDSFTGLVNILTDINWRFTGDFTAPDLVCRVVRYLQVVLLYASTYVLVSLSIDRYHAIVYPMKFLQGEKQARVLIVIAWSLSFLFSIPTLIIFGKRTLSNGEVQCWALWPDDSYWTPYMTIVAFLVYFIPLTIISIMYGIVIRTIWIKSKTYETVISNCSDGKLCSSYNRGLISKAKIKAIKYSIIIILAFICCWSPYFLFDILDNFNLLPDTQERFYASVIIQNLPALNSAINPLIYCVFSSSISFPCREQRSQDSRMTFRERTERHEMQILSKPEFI
IMPase Li inh: membrane-permeable IMPase blocker, potentiated with lithium | CHO-M1 cells, IP1 TR-FRET (IP-One), carbachol + lithium | Potency, µM (series often up to 59.4 µM), for the others: at the top dose activity, negative = IMPase inhibition, most hits filed as inhibitors | actives 0.35% (n = 210,000);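 also: IP1 builds up when IMPase is blocked and the TR-FRET signal falls; plate controls were basal vehicle for no effect and high inhibitor control for full effect; nearly all actives have a fitted effect of over 50% in size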
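Steps: plate 2000 CHO-M1 cells per well and culture 16–30 h; add compound and lithium; incubate 30 min, 37C; add d2-IP1 tracer and Eu cryptate anti-IP1 antibody in lysis buffer; read after 10 min at room temperature.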
The depositor's hits bear a star; ? = inconclusive; . = no result given; ! = repeats disagree; [ ] = dose if it differs, or a comment. Calls follow the shape of the dose curve; as a rule, active = well fitted curve in the direction sought with a large enough effect; inconclusive = small, poorly fitted or top-dose-only effect, or another doubt; inactive = no such curve, though single readings can be large; an effect the other way counts as inactive or inconclusive. Unless noted, % is scaled to controls: 0 for no effect and ±100 for the full control effect; potency is read from the fitted curve at half-maximal effect.

SMILES	Luc counter	ERK EGF block	NPSR antagonist	IMPase Li inh
N#C/C(C(=O)NCc1ccco1)=C1/SC=C(c2ccccc2)N1c1ccccc1	-4%	-14%	?	11µM*
CCN(CC)c1ccc(/C=N/N2CCN(Cc3ccccc3)CC2)cc1	0%	28µM*	-46%	18%
CC(=NCCc1c(C)[nH]c2ccc(OC(F)(F)F)cc12)C1=C(O)CC(c2ccccc2)CC1=O (centres undefined)	5%	4%	10µM*	18%
O=C(NCc1cccs1)O[C@H]1C[C@H]2CC[C@@H]1C2	-4%[7.66 µM]	.	.	-9%
Cn1c(C(=O)Nc2ccc3c(c2)OCO3)cc2c(=O)n(C)c3ccccc3c21	4%	.	?	6%[38.3 µM]
CCCCCn1c(Sc2nc3ccccc3s2)nc2c1c(=O)[nH]c(=O)n2C	1%	.	-25%[46.1 µM]	13µM*
COC1CC(O[C@H]2/C(C)=C/CC3CC(C[C@]4(CCC(C)C(C5CCCCC5)O4)O3)OC(=O)[C@H]3C=C(C)/C(=N/O)C4OC/C(=C\C=C\[C@@H]2C)[C@@]43O)OC(C)C1O (some centres undefined)	3%	1%	.	-1%
Nc1c(S(=O)(=O)c2cccs2)c2nc3ccccc3nc2n1/N=C/c1cccc(O)c1	3%	.	7.9µM*	24%[38.3 µM]
C/C(=N/NC(=O)c1ccncc1)c1ccccc1Cl	-5%[7.66 µM]	.	.	2%
CCOC(=O)c1sc2nc(NC(=O)C3CC3)sc2c1C	1%	.	-3%[46.1 µM]	13µM*
CCOc1ccc(N/C=C/C(=O)c2ccccc2)c([N+](=O)[O-])c1	11µM*	?	-7%	1%
CCc1nnc(NC(=O)CSc2nc(-c3ccc(F)cc3)cc(-c3ccccc3)c2C#N)s1	.	.	7.9µM*	.
O=C(/C=C/Nc1ccccc1F)c1ccc(Br)cc1	-11%	9%	10%	1%
Cc1cc(=O)c2c(O)cc(O)c(C)c2o1	-7%	4%	.	17%
N#Cc1cc2cc3c(cc2nc1SCC(=O)OC1CCCCC1)OCO3	-4%	.	?	?
CCN1C(=O)C2(C(C(=O)c3cc4ccccc4o3)=C(O)C(=O)N2CCCN2CCOCC2)c2ccccc21 (centres undefined)	.	-14%[57.5 µM]	7.9µM*	.
CO[C@]1(NC(=O)Cc2cccs2)C(=O)N2C(C(=O)O)=C(COC(N)=O)CS[C@H]21	-6%[17.1 µM]	18%[25.7 µM]	.	-2%
COc1ccccc1N1CCN(Cc2ccc(O)c3ncccc23)CC1	-4%	.	4µM*	65%[38.3 µM]
COc1ccc(C(=O)Nn2c(SCC(=O)N3CCC(C)CC3)nc3ccccc3c2=O)cc1	13µM*	.	-20%[46.1 µM]	0%[38.3 µM]
COc1ccc(O)c(C(=O)/C=C/c2cc3ccccc3o2)c1	.	25µM*	-23%	.
O=C(O)CCN1C(=O)/C(=C\c2ccc(-c3nc4ccccc4s3)o2)SC1=S	17%	.	13µM*	23%[38.3 µM]
Cn1c(NC(=O)c2ccccc2)c(-c2ccccn2)c(=O)c2ccccc21	-1%	.	11%[46.1 µM]	22µM*
COc1ccc([C@H]2[C@H](C(=O)OC(C)(C)C)N3N=Cc4ccccc4C3C23C(=O)c2ccccc2C3=O)cc1OC (some centres undefined)	-3%	-20%[57.5 µM]	7.9µM*	6%
C[C@@]12CC[C@@H]3c4ccc(O)cc4C[C@H](CCCCCCCCCS(=O)CCCC(F)(F)C(F)(F)F)[C@H]3[C@@H]1CC[C@@H]2O (some centres undefined)	-1%	-10%	.	7%
CCOC(=O)c1sc(=NC(=O)c2ccc(C)c(C)c2)n(C)c1C	0%	3%	32%	-13%
SMILES	Luc counter	ERK EGF block	NPSR antagonist	IMPase Li inh
CCOC(=O)c1sc(=NC(=O)c2cccs2)n(C)c1C	-12%	-6%	3.2µM*	?
Cc1nc(NC(=O)c2ccc(OCC(C)C)cc2)sc1Cc1ccc2c(c1)OCO2	-2%	-16%	-21%	10%
CC(=O)n1cc(C(C[N+](=O)[O-])SCCN)c2ccccc21 (centres undefined)	-4%	.	10µM*	19%[38.3 µM]
COc1cccc(-c2nc(NCC3CCCO3)c3ccccc3n2)c1O (centres undefined)	2%	?	?	14µM*
CCOc1ccc2cc(C3CC(c4ccco4)=NN3S(C)(=O)=O)c(Cl)nc2c1 (centres undefined)	.	0%[57.5 µM]	15%[7.67 µM]	.
CN=c1scc(-c2ccco2)n1/N=C/c1ccc(O)c(O)c1	-8%	-5%	-6%	17%
CCN(CC)P(=O)(Nc1ccc(C)cc1Br)c1ccc(N(C)C)cc1NC(=O)c1ccco1 (centres undefined)	-3%	5%	10µM*	11%
Clc1cccc(-c2nc(-c3ccccn3)no2)c1	?	.	1%[46.1 µM]	4%[38.3 µM]
O=C(NNc1nc2ccc(F)cc2s1)c1cccc(F)c1	3%	-1%	-7%	-1%
CCSC1=NSC2=NC(=O)/C(=C\c3coc4ccccc4c3=O)C(=N)N12	-2%	32µM*	-24%	0%
O=C(Nc1nnc(-c2ccc(F)cc2)s1)C1CCN(S(=O)(=O)c2ccc(Cl)cc2)CC1	-3%	-2%	-53%	7.9µM*
CCOC(=O)N1CCN(c2cc(NCCO)c([N+](=O)[O-])c3nonc23)CC1	-1%	0%	-6%	2%
Cc1ccc(-c2nc(-c3ccccn3)no2)cc1	3.2µM*	.	-2%[46.1 µM]	-11%[38.3 µM]
Cc1cc2c(cc1Cl)C(c1ccc3c(c1)OCO3)CC(=O)O2 (centres undefined)	1%[39.9 µM]	.	.	13%
O=C(Oc1ccccc1)N1CCC2(CCCN(c3ccc(-c4ccccc4)cc3)C2)CC1	-2%	8%	.	14%
O=C(COc1ccccc1)Nc1ccc(-c2nnc(-c3ccco3)o2)cc1	2%	.	-4%[46.1 µM]	13µM*
COc1ccc(NC(=O)C(Cl)=C(Cl)Cl)cn1	-4%	-4%	6%	4%
O=C(O)CC[P+](c1ccccc1)(c1ccccc1)c1ccccc1	-5%[7.66 µM]	.	.	6%
C[C@H]1C2=C3C(CC[C@H]4C(OCc5ccc(F)cc5C(F)(F)F)OC[C@](C)([C@@H]34)N(C(=O)OC(C)(C)C)C2)C2COC(=O)OCC21 (some centres undefined)	-1%	-3%	.	-11%
COc1cc2ncnc(NCc3ccc(Cl)cc3)c2cc1OC	0%	2.2µM*	-32%	17%
N#C/C(=C\c1cc(Cl)cc(Cl)c1)c1cccnc1	.	.	.	9%
O=C(Nc1ccccn1)c1csc2c1CCCC2	-4%	-7%	0%	-3%
COc1ccc(C2C(C(=O)c3ccc(C)o3)=C(O)C(=O)N2c2cc(C)on2)cc1OC (centres undefined)	-3%	.	8%[46.1 µM]	10µM*
COc1cc2oc(=O)cc(-c3ccc(-c4ccc(NC(C)=O)cc4)cc3)c2c(OC)c1OC	-2%[39.9 µM]	.	.	14%
O=C(OCn1ncc(Br)c(Br)c1=O)c1ccccc1Cl	-4%	.	2.5µM*	?
O=C1CC(Sc2nnc(-c3ccccc3O)o2)C(=O)N1c1ccccc1 (centres undefined)	1%	.	?	-15%[38.3 µM]
N/C(=N\OC(=O)c1ccc(Cl)cc1Cl)c1ccccn1	11µM*	-2%	52%	6%
Cc1ccc2nc(-c3cccnc3)oc2c1	-7%	.	-9%[46.1 µM]	-3%[38.3 µM]
Cc1cc(NC(=O)CSc2nc3ccccc3c(=O)n2-c2ccccc2)no1	-2%	.	13%[46.1 µM]	7.1µM*
